{"source": "paper PMC11006913", "note": "Numbering of substitutions follows the chain as printed."}
{"biological_target": "T1, PAX4 (Homo sapiens, UniProt O43316 9-242, R200K)", "T1 sequence": "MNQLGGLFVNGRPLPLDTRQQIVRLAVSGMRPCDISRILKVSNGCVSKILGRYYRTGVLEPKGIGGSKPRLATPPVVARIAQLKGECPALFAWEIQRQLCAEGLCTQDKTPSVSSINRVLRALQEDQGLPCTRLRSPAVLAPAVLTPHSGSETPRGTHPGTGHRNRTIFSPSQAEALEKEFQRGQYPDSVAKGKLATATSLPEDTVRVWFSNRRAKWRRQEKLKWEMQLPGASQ", "experiment": "PBM; 200 nM protein, PBS", "conditions": "dsDNA, one strand shown"}
{"sequence": "CGAAGGCC", "binding signal": "9.2 upbm affinity estimate (log intensity, higher = more binding, comparable within an allelic series)"}
{"sequence": "AAATTAAC", "binding signal": "11.6 upbm affinity estimate (log intensity, higher = more binding, comparable within an allelic series)"}
{"sequence": "ATTAATTC", "binding signal": "11.9 upbm affinity estimate (log intensity, higher = more binding, comparable within an allelic series)"}
{"biological_target": "PRRX1 (Homo sapiens, UniProt P54821 80-166, F113S)", "sequence (P54821 80-166 F113S)": "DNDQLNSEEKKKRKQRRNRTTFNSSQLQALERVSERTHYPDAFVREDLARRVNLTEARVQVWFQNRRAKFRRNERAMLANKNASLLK", "experiment": "PBM; 200 nM protein, PBS", "conditions": "dsDNA, one strand shown"}
{"sequence": "CGAGGGCA", "binding signal": "9.29 upbm affinity estimate (log intensity, higher = more binding, comparable within an allelic series)"}
{"sequence": "AGGGCACC", "binding signal": "9.03 upbm affinity estimate (log intensity, higher = more binding, comparable within an allelic series)"}
{"sequence": "ATTAATTC", "binding signal": "11.1 upbm affinity estimate (log intensity, higher = more binding, comparable within an allelic series)"}
{"sequence": "GAGGACCC", "binding signal": "9.19 upbm affinity estimate (log intensity, higher = more binding, comparable within an allelic series)"}
{"biological_target": "T2, PAX4 (Homo sapiens, UniProt O43316 9-242)", "T2 sequence": "T1 sequence with K192R", "experiment": "PBM; 200 nM protein, PBS", "conditions": "dsDNA, one strand shown"}
{"sequence": "CGAAGGCC", "binding signal": "9.31 upbm affinity estimate (log intensity, higher = more binding, comparable within an allelic series)"}
{"sequence": "AAATTAAC", "binding signal": "12.2 upbm affinity estimate (log intensity, higher = more binding, comparable within an allelic series)"}
{"sequence": "ATTAATTC", "binding signal": "12.5 upbm affinity estimate (log intensity, higher = more binding, comparable within an allelic series)"}
{"biological_target": "ALX4 (Homo sapiens, UniProt Q9H161 200-286, Q225E)", "sequence (Q9H161 200-286 Q225E)": "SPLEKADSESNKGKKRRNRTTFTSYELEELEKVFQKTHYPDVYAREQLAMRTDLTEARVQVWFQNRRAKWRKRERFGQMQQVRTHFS", "experiment": "PBM; 200 nM protein, PBS", "conditions": "dsDNA, one strand shown"}
{"sequence": "CGAGGGCA", "binding signal": "8.26 upbm affinity estimate (log intensity, higher = more binding, comparable within an allelic series)"}
{"sequence": "CGAAGGCC", "binding signal": "8.19 upbm affinity estimate (log intensity, higher = more binding, comparable within an allelic series)"}
{"sequence": "AGGGCACC", "binding signal": "8.09 upbm affinity estimate (log intensity, higher = more binding, comparable within an allelic series)"}
{"sequence": "AAATTAAC", "binding signal": "12.7 upbm affinity estimate (log intensity, higher = more binding, comparable within an allelic series)"}
{"sequence": "ATTAATTC", "binding signal": "12.7 upbm affinity estimate (log intensity, higher = more binding, comparable within an allelic series)"}
{"sequence": "GAGGACCC", "binding signal": "7.98 upbm affinity estimate (log intensity, higher = more binding, comparable within an allelic series)"}
{"biological_target": "T3, PAX4 (Homo sapiens, UniProt O43316 9-242, R200Q)", "T3 sequence": "T1 sequence with K192Q", "experiment": "PBM; 200 nM protein, PBS", "conditions": "dsDNA, one strand shown"}
{"sequence": "CGAAGGCC", "binding signal": "9.3 upbm affinity estimate (log intensity, higher = more binding, comparable within an allelic series)"}
{"sequence": "AAATTAAC", "binding signal": "11.9 upbm affinity estimate (log intensity, higher = more binding, comparable within an allelic series)"}
{"sequence": "ATTAATTC", "binding signal": "12.1 upbm affinity estimate (log intensity, higher = more binding, comparable within an allelic series)"}
{"biological_target": "T4, PAX4 (Homo sapiens, UniProt O43316 9-242, F177V)", "T4 sequence": "T1 sequence with F169V, K192R", "experiment": "PBM; 200 nM protein, PBS", "conditions": "dsDNA, one strand shown"}
{"sequence": "CGAAGGCC", "binding signal": "9.19 upbm affinity estimate (log intensity, higher = more binding, comparable within an allelic series)"}
{"sequence": "AAATTAAC", "binding signal": "10.5 upbm affinity estimate (log intensity, higher = more binding, comparable within an allelic series)"}
{"sequence": "ATTAATTC", "binding signal": "10.7 upbm affinity estimate (log intensity, higher = more binding, comparable within an allelic series)"}
{"biological_target": "HOXC10 (Homo sapiens, UniProt Q9NYD6 254-340, K271E)", "sequence (Q9NYD6 254-340 K271E)": "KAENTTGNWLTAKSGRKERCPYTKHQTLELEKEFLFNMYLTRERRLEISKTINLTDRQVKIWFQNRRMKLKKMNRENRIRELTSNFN", "experiment": "PBM; 200 nM protein, PBS", "conditions": "dsDNA, one strand shown"}
{"sequence": "TTAAATAA", "binding signal": "11.1 upbm affinity estimate (log intensity, higher = more binding, comparable within an allelic series)"}
{"sequence": "TATTAAGA", "binding signal": "10.9 upbm affinity estimate (log intensity, higher = more binding, comparable within an allelic series)"}
{"sequence": "CTCGGCCA", "binding signal": "10.1 upbm affinity estimate (log intensity, higher = more binding, comparable within an allelic series)"}
{"sequence": "CATTAACA", "binding signal": "11.6 upbm affinity estimate (log intensity, higher = more binding, comparable within an allelic series)"}
{"sequence": "CCGGGGAA", "binding signal": "9.99 upbm affinity estimate (log intensity, higher = more binding, comparable within an allelic series)"}
{"sequence": "AGCTCTGC", "binding signal": "9.97 upbm affinity estimate (log intensity, higher = more binding, comparable within an allelic series)"}
{"sequence": "ATACTATA", "binding signal": "11 upbm affinity estimate (log intensity, higher = more binding, comparable within an allelic series)"}
{"sequence": "AATAATAG", "binding signal": "11.2 upbm affinity estimate (log intensity, higher = more binding, comparable within an allelic series)"}
{"sequence": "CGTCCGCC", "binding signal": "10 upbm affinity estimate (log intensity, higher = more binding, comparable within an allelic series)"}
{"biological_target": "T5, PAX4 (Homo sapiens, UniProt O43316 9-242, F177Y)", "T5 sequence": "T1 sequence with F169Y, K192R", "experiment": "PBM; 200 nM protein, PBS", "conditions": "dsDNA, one strand shown"}
{"sequence": "CGAAGGCC", "binding signal": "9.09 upbm affinity estimate (log intensity, higher = more binding, comparable within an allelic series)"}
{"sequence": "AAATTAAC", "binding signal": "10.9 upbm affinity estimate (log intensity, higher = more binding, comparable within an allelic series)"}
{"sequence": "ATTAATTC", "binding signal": "11.2 upbm affinity estimate (log intensity, higher = more binding, comparable within an allelic series)"}
{"biological_target": "VAX1 (Homo sapiens, UniProt Q5SQQ9 86-172)", "sequence (Q5SQQ9 86-172)": "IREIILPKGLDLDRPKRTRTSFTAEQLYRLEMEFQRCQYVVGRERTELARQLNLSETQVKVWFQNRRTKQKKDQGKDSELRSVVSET", "experiment": "PBM; 200 nM protein, PBS", "conditions": "dsDNA, one strand shown"}
{"sequence": "TGATGGCA", "binding signal": "9.08 upbm affinity estimate (log intensity, higher = more binding, comparable within an allelic series)"}
{"sequence": "CCGGGGAA", "binding signal": "7.17 upbm affinity estimate (log intensity, higher = more binding, comparable within an allelic series)"}
{"sequence": "CGTCCGCC", "binding signal": "7.19 upbm affinity estimate (log intensity, higher = more binding, comparable within an allelic series)"}
{"biological_target": "VAX1 (Homo sapiens, UniProt Q5SQQ9 86-172, T142I)", "sequence (Q5SQQ9 86-172 T142I)": "as the sequence (Q5SQQ9 86-172) above, with T57I counted along it", "experiment": "PBM; 200 nM protein, PBS", "conditions": "dsDNA, one strand shown"}
{"sequence": "TGATGGCA", "binding signal": "8.72 upbm affinity estimate (log intensity, higher = more binding, comparable within an allelic series)"}
{"sequence": "CCGGGGAA", "binding signal": "7.19 upbm affinity estimate (log intensity, higher = more binding, comparable within an allelic series)"}
{"sequence": "CGTCCGCC", "binding signal": "7.31 upbm affinity estimate (log intensity, higher = more binding, comparable within an allelic series)"}
{"biological_target": "T6, PAX4 (Homo sapiens, UniProt O43316 9-242, R227W)", "T6 sequence": "T1 sequence with K192R, R219W", "experiment": "PBM; 200 nM protein, PBS", "conditions": "dsDNA, one strand shown"}
{"sequence": "CGAAGGCC", "binding signal": "9.29 upbm affinity estimate (log intensity, higher = more binding, comparable within an allelic series)"}
{"sequence": "AAATTAAC", "binding signal": "10.9 upbm affinity estimate (log intensity, higher = more binding, comparable within an allelic series)"}
{"sequence": "ATTAATTC", "binding signal": "11 upbm affinity estimate (log intensity, higher = more binding, comparable within an allelic series)"}
{"biological_target": "ALX3 (Homo sapiens, UniProt O95076 139-225, N203S)", "sequence (O95076 139-225 N203S)": "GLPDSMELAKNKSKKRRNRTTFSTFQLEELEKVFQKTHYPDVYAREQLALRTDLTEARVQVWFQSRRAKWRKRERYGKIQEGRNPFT", "experiment": "PBM; 200 nM protein, PBS", "conditions": "dsDNA, one strand shown"}
{"sequence": "TTAAATAA", "binding signal": "8.72 upbm affinity estimate (log intensity, higher = more binding, comparable within an allelic series)"}
{"sequence": "AAATTAAC", "binding signal": "8.57 upbm affinity estimate (log intensity, higher = more binding, comparable within an allelic series)"}
{"sequence": "ATTAATTC", "binding signal": "8.51 upbm affinity estimate (log intensity, higher = more binding, comparable within an allelic series)"}
{"biological_target": "PRRX1 (Homo sapiens, UniProt P54821 80-166)", "sequence (P54821 80-166)": "as the sequence (P54821 80-166 F113S) above, with S34F counted along it", "experiment": "PBM; 200 nM protein, PBS", "conditions": "dsDNA, one strand shown"}
{"sequence": "CGAGGGCA", "binding signal": "9.63 upbm affinity estimate (log intensity, higher = more binding, comparable within an allelic series)"}
{"sequence": "AGGGCACC", "binding signal": "9.28 upbm affinity estimate (log intensity, higher = more binding, comparable within an allelic series)"}
{"sequence": "GAGGACCC", "binding signal": "9.51 upbm affinity estimate (log intensity, higher = more binding, comparable within an allelic series)"}
